Out of some 220,000 compounds screened, about 16,000 (7.3%) were called active. About 25% were inconclusive and are not listed. Many of the other results were omitted from the sample, so actives are more common in it than they were. Unmarked numbers belong to inactive results. The call rests on the fitted dose curve; in most records, active means well fitted inhibition curve with a large enough effect (not every such curve was filed as active); inconclusive means small, poorly fitted or top-dose-only effect, or another doubt; inactive means no such curve, though single readings can be large or run the other way.
What follows are molecules tested against Aldehyde dehydrogenase 1A1 (Homo sapiens) (UniProt P00352) (assay: qHTS Assay for Inhibitors of Aldehyde Dehydrogenase 1 (ALDH1A1)). Settings: Purified ALDH1A1, NADH fluorescence, propionaldehyde substrate; series mostly up to 75.3 µM; activity, negative = inhibition: at the top concentration.
Potency means the concentration at half of the fitted maximal effect.
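Wherever activity, negative = inhibition is given: plate controls were no enzyme wells and a reference inhibitor.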

Chain of Aldehyde dehydrogenase 1A1 (Homo sapiens) (P00352 whole entry, looked up): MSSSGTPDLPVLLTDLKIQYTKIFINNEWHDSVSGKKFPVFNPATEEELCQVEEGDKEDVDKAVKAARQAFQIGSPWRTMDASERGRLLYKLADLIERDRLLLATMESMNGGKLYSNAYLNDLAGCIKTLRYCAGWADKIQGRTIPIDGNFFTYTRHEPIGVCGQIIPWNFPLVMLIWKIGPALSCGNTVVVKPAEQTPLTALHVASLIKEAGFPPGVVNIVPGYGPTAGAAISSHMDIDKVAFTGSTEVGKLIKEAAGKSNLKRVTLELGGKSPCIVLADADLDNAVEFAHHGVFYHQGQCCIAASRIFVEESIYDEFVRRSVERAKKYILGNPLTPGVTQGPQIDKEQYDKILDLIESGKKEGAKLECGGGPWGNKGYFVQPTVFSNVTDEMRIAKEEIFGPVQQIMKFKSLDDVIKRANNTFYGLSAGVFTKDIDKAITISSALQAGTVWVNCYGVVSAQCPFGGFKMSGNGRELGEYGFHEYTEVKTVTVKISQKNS

SMILES	activity, negative = inhibition [%]	Potency
Cn1c(N)c(C(=O)COC(=O)/C=C/c2ccc(OC(F)F)cc2)c(=O)n(C)c1=O	0.549	
CC1CCc2sc(C(=O)N/N=C/C3CCCCC3)cc2C1 (stereo not given)		11.2 µM (active)
CCOc1ccc(NC(=O)CSc2ncnc3c2sc2ccccc23)cc1	-5.68	
C[C@@H](O)c1nc2ccccc2n1N	2.1	
Cc1cc(C)n(CCNC(=O)CC2C(=O)NCCN2Cc2ccc(C)o2)n1 (stereo not given)	-0.0057	
CCOC(=O)C(C)n1nc(-c2ccccc2)c2ccccc2c1=O (stereo not given)	-4.13	
Cn1ncc(N2CCN(S(=O)(=O)c3ccc(Br)cc3)CC2)c(Cl)c1=O	9.36	
CCC(C)(C)NC(=O)C(c1ccccn1)N(C(=O)c1csnn1)c1ccccc1 (stereo not given)	0.639	
COc1ccc(-n2nnnc2SCC(=O)NCc2cccs2)cc1	-1.85	
OCCCC1CCCCN1Cc1nc(Cc2ccccc2Cl)no1 (stereo not given)	4.73	
COc1ccc(-n2nc(C(=O)Nc3cc(OC)c(OC)c(OC)c3)c3ccccc3c2=O)c(OC)c1	7.67	
CC(CC(=O)C1C(C)C=CCC1(C)C)NNC(N)=O (stereo not given)	6.59	
COc1cc(OC)c(C(=O)N2CCCC2)cc1OC	4.29	
COc1ccnc(Oc2ccccc2)c1-c1ncn[nH]1	-0.551	
O=C(CSc1ccc2nnc(-c3ccccc3)n2n1)N1CCCc2ccccc21	-10.2	
Cc1c(NC(=O)CSc2nnnn2-c2ccc(C(=O)O)cc2)c(=O)n(-c2ccccc2)n1C	-1.93	
CCc1ccc(NC(=O)CSc2nc3ccccc3c(=O)n2CCN2CCOCC2)cc1	-6.19	
CCCn1nnc2sc3c(c2c1=O)CCC(C)C3 (stereo not given)		6.31 µM (active)
Fc1ccc(OCc2nn3c(Cn4nnc5ccccc54)nnc3s2)cc1		22.4 µM (active)
CCOc1ccccc1N=C1NC(=O)CS1	-7.47	
O=C(COC(=O)CNS(=O)(=O)c1ccccc1)NC12CC3CC(CC(C3)C1)C2	-7.67	
COc1ccccc1N1CCN(C(=O)C(=O)N/N=C/c2ccccc2F)CC1	-4.88	

SMILES	activity, negative = inhibition [%]	Potency
CC(=O)N1CCN(CCN=CC2=C(O)CC(C)(C)CC2=O)CC1	-14.2	
Cc1nc([N+](=O)[O-])nn1C12CC3CC(CC(Br)(C3)C1)C2		8.91 µM (active)
O=C(c1ccco1)N1CCN(C(=O)C2CC(c3ccc(F)cc3)=NO2)CC1 (stereo not given)	5.77	
O=[N+]([O-])c1cc(Cl)cc(/C=N/NC(=S)Nc2cc(S(=O)(=O)N3CCOCC3)ccc2Cl)c1O		0.178 µM (active)
O=c1c2ccccc2nc(CSc2nnnn2-c2ccccc2)n1-c1ccccc1	-17.7	
Cc1ccc(S(=O)(=O)NC(=O)Nc2nc(-c3ccc(F)c(F)c3)cs2)cc1	4.72	
O=C(Nc1cccnc1)c1ccc2c(c1)OCO2	3.17	
CN(CCOc1ccc(Br)cc1)CC(=O)Nc1cccc(S(=O)(=O)NC2=NCCC2)c1	5.31	
Cc1cc2nc(C)n(CCCNC(=O)Nc3ccccc3)c2cc1C	3.27	
CCOC(=O)C1(Cc2ccccc2C(F)(F)F)CCN(C(=O)c2cc(C)n(C)n2)CC1	-6.02	
CC(=O)Nc1nc2ccccc2n1Cc1ccc(C)cc1	0.717	
C#Cc1ccc([C@@H]2C=C(C(=O)O)O[C@H](OCCCCO)C2)cc1	-7.97	
O=C(CCC(=O)Nc1ccccc1)N/N=C/c1ccccc1F	3.78	
S=C(NN=C1CCN(Cc2ccccc2)CC1)NC1CCCCC1	-10.8	
COCCCNC(NC(=O)c1ccc(OC)cc1)C(Cl)(Cl)Cl (stereo not given)	-4.51	
CCN1CCN(CC(=O)c2cc(OC)c(OC)c(OC)c2)CC1		28.2 µM (active)
O=C(NN1C(=O)C2C3C=CC(C3)C2C1=O)c1ccco1 (stereo not given)	6.99	
CCOC(=O)CC1=CC(=O)Nc2ccccc2N1	1.21	
O=C(CN1C(=O)c2ccccc2S1(=O)=O)N1CCc2ccccc21	-7.06	
O=C(CCc1ccc(S(=O)(=O)N2CCOCC2)cc1)NN=C1CCCCCCC1	-9.69	
CCOC(=O)c1sc(=S)n(-c2cccc(OC)c2)c1N		22.4 µM (active)
S=c1[nH]ccn1-c1ccc(Cl)cc1	-9.08	

SMILES	activity, negative = inhibition [%]	Potency
N/C(=N\OC(=O)c1ccc([N+](=O)[O-])cc1)c1ccccn1	13.7	
CCOc1ccc(C(=O)Nc2cccc(-c3ccc4nncn4n3)c2)cc1	6.9	
O=C(Nc1cccnc1)c1cc2cc(Br)ccc2oc1=O	9.74	
Nc1c(NCCc2ccccc2)c2ccccc2oc1=O	-7.28	
CCOc1ccc(N2C(=O)CN(c3cccc4ccccc34)C2=S)cc1	1.45	
N#CCSc1nc2ccccc2c(=O)n1-c1ccccc1		12.6 µM (active)
C/C(=N/OC(=O)c1c(-c2c(F)cccc2Cl)noc1C)c1cnccn1	-4.17	
CCOc1ccc(NC(=O)Nc2cc(C)ccc2OC)cc1	-8.82	
CCN(CC)CCNC(=O)c1ccc(NC(=O)c2c(F)cccc2Cl)cc1	-2.52	
O=[N+]([O-])c1ccccc1/C=N/n1c(COc2ccccc2)n[nH]c1=S		15.8 µM (active)
Cc1ccc(F)c(NC(=O)CCc2ccccc2)c1	-2.03	
O=C1CC(=O)Nc2cc(S(=O)(=O)N3CCN(c4cccc(C(F)(F)F)c4)CC3)ccc2N1	-2.99	
COc1ccc(/C=C(\C#N)C(=O)NCCCn2ccnc2)cc1	-1.14	
CCCCCn1c(SCCC(C)C)nc2c1c(=O)[nH]c(=O)n2C		22.4 µM (active)
COc1ccc(S(=O)(=O)NC(C)C(=O)Nc2cccc([N+](=O)[O-])c2)cc1 (stereo not given)	0.552	
C=CCC(C(=O)c1ccccc1)[N+](C)(C)CC=C (stereo not given)	5.4	
O=S(=O)(Nc1ccc(Oc2ncccn2)c(Cl)c1)c1ccc(F)cc1		10 µM (active)
O=C(CN1CCN(C(=O)c2ccco2)CC1)Nc1ccc(Cl)c(C(F)(F)F)c1		17.8 µM (active)
OC(CNCc1ccc(Cl)c(Cl)c1)c1ccccc1 (stereo not given)	3.1	
Cc1c(CCC(=O)O)c(=O)oc2cc3occ(-c4ccccc4)c3cc12	2.47	
Cc1cc(NC(=O)CSc2nccn2-c2ccc([N+](=O)[O-])cc2)no1	14.9	

Reference: PubChem BioAssay AID1030 (National Center for Advancing Translational Sciences (NCATS), 2008)
